# How the values were obtained:
# Experiment in all cases: DAPPL (digital affinity profiling via proximity ligation, sequencing); 10 mM Tris-HCl pH 7.5, 50 mM NaCl, 1 mM DTT, 4% glycerol, room temperature, 30 min; GST-TFs on glutathione beads, 16-mer random dsDNA library, 0.1% formaldehyde crosslink after washing; high values mean tight binding
# Conditions in all cases: protein: recombinant; tags: N-terminal GST; dsDNA, one strand shown
# ELK1 = molecular target: T1, ELK1 (Homo sapiens, UniProt P19419 1-428)
# T1 sequence: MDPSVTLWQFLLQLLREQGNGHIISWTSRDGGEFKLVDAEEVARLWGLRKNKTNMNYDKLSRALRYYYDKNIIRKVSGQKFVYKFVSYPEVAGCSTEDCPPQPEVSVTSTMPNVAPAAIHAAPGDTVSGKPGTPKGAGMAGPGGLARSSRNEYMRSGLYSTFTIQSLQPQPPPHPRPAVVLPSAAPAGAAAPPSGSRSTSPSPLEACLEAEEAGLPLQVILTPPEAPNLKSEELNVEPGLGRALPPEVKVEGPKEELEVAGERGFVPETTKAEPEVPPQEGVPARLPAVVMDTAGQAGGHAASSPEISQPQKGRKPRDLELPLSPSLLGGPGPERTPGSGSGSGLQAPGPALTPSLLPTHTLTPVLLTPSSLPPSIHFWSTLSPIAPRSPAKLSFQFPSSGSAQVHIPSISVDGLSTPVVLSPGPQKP
# Method in brief: (§1)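 A tag-only sample was pooled with DNA-barcoded human transcription factors that had been expressed in yeast as GST fusions and captured on glutathione beads. The pools were incubated for 30 min at room temperature with 200 nmole of a random double-stranded 16-mer DNA library in Tris/NaCl/DTT/glycerol buffer, then washed, crosslinked with 0.1% formaldehyde, proximity-ligated (BsaI/T4 ligase, 1 h, 37 °C), PCR-amplified and sequenced on an Illumina NextSeq500. Binding signal is each hexamer's read frequency for a factor divided by its frequency for the tag-only sample.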
# GABPA = molecular target: T2, GABPA (Homo sapiens, UniProt Q06546 1-454)
# T2 sequence: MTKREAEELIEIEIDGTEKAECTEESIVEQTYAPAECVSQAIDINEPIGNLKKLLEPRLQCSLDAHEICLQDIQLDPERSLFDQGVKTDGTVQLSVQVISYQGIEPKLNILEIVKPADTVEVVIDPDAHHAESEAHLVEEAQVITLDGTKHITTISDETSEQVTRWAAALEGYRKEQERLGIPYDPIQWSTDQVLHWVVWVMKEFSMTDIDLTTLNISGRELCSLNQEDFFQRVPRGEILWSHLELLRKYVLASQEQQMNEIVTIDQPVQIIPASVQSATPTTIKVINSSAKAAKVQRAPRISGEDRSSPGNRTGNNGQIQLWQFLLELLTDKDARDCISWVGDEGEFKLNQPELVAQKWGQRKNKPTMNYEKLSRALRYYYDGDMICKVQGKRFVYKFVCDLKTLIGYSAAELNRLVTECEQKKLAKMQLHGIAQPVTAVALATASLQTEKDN
# Method in brief: as §1
# ERG = molecular target: T3, ERG (Homo sapiens, UniProt P11308 1-479)
# T3 sequence: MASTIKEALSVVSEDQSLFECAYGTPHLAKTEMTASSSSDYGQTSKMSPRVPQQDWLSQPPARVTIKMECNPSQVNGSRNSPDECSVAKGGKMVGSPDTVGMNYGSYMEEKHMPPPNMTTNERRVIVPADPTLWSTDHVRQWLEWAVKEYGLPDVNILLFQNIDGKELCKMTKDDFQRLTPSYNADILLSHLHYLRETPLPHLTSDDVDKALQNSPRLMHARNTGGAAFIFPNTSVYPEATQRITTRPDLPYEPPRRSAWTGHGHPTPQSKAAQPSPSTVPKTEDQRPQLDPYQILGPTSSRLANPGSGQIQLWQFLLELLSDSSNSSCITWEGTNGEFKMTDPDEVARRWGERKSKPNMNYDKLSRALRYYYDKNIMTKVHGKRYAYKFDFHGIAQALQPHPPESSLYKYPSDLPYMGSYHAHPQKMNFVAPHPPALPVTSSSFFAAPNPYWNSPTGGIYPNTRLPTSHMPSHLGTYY
# Method in brief: as §1
# ELF1 = ELF1 (Homo sapiens, UniProt P32519 1-619)
# Chain of ELF1 (P32519 whole entry): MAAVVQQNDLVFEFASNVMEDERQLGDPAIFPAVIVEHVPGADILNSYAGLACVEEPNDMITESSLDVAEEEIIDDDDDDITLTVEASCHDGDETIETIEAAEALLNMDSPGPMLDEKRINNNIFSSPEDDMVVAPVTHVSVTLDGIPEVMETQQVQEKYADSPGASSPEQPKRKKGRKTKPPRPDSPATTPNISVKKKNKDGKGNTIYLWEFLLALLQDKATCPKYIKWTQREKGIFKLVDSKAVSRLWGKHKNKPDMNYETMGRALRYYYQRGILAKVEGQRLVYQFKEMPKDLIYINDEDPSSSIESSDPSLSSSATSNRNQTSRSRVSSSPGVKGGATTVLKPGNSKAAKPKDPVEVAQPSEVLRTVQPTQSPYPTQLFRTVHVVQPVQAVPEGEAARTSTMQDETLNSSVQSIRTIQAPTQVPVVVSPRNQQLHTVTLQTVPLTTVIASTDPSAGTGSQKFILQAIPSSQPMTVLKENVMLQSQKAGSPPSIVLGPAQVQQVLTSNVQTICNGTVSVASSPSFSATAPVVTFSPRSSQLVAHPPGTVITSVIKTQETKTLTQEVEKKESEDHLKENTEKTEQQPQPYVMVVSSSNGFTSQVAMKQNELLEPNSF
# Method in brief: as §1
# EHF = molecular target: T4, EHF (Homo sapiens, UniProt Q9NZC4 1-300)
# T4 sequence: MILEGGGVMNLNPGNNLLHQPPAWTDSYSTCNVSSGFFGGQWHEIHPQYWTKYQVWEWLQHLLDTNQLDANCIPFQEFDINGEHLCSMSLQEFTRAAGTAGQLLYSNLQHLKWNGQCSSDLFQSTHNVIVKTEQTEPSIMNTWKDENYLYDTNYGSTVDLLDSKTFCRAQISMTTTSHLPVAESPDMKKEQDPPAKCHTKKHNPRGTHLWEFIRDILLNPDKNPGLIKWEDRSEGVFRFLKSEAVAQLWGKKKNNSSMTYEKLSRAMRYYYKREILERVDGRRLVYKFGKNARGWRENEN
# Method in brief: as §1
# FEV = molecular target: T5, FEV (Homo sapiens, UniProt Q99581 1-238)
# T5 sequence: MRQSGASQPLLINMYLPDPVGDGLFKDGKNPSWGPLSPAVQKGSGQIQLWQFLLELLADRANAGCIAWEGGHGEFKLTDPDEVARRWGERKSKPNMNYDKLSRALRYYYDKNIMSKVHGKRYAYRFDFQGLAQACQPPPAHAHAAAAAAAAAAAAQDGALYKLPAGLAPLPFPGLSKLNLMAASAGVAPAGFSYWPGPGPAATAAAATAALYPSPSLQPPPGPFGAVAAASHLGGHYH
# Method in brief: as §1
# ETV5 = ETV5 (Homo sapiens, UniProt P41161 1-510)
# Chain of ETV5 (P41161 whole entry): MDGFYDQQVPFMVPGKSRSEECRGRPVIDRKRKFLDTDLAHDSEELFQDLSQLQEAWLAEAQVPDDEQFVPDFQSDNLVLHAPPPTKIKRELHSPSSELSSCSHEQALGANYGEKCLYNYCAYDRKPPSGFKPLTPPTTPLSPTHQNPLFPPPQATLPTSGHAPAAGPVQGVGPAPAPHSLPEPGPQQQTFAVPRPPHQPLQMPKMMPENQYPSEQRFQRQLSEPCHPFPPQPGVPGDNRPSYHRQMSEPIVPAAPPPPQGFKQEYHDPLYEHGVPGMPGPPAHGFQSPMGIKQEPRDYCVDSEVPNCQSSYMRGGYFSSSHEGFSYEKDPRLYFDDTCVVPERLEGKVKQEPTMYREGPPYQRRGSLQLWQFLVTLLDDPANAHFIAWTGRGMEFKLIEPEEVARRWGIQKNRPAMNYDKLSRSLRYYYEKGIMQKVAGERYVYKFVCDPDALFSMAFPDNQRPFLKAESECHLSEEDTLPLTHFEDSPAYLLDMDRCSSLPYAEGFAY
# Method in brief: as §1
# ELF4 = ELF4 (Homo sapiens, UniProt Q99607 1-663)
# Chain of ELF4 (Q99607 whole entry): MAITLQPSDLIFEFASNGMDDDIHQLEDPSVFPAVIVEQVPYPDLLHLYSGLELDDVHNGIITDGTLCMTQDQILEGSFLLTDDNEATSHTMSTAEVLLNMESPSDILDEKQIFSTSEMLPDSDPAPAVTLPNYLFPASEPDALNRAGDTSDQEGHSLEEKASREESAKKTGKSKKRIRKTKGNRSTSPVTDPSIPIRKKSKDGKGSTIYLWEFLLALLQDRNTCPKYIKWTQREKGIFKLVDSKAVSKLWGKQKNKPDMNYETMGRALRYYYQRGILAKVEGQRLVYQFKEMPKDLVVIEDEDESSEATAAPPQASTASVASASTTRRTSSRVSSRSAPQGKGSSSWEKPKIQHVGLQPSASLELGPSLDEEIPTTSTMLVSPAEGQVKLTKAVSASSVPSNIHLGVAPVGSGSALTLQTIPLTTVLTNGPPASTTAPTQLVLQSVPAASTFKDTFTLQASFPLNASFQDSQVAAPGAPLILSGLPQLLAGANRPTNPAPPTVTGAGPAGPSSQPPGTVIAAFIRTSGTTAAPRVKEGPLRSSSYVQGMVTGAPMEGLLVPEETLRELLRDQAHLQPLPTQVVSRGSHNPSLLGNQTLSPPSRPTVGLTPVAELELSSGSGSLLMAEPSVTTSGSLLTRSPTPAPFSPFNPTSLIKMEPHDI
# Method in brief: as §1
# ELK4 = molecular target: T6, ELK4 (Homo sapiens, UniProt P28324-2 1-405)
# T6 sequence: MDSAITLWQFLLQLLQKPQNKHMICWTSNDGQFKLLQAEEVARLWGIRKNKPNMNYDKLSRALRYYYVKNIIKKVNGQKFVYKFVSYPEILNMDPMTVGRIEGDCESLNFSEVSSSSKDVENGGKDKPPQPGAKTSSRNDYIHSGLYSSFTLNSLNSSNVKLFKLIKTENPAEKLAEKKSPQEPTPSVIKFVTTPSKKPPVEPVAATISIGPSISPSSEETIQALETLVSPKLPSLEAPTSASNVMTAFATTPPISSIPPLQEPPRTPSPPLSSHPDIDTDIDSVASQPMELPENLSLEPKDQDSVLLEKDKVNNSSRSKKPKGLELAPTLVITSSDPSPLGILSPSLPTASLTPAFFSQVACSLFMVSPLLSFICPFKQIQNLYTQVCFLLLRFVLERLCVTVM
# Method in brief: as §1
sequence,measurement,setting,value
TCATGT,binding signal,ELK1,"1.17 fold enrichment (6-mer frequency, TF over GST control)"
same,binding signal,GABPA,"1.11 fold enrichment (6-mer frequency, TF over GST control)"
same,binding signal,ERG,"1.1 fold enrichment (6-mer frequency, TF over GST control)"
same,binding signal,ELF1,"1.15 fold enrichment (6-mer frequency, TF over GST control)"
same,binding signal,EHF,"1.02 fold enrichment (6-mer frequency, TF over GST control)"
same,binding signal,FEV,"1.05 fold enrichment (6-mer frequency, TF over GST control)"
same,binding signal,ETV5,"1.16 fold enrichment (6-mer frequency, TF over GST control)"
same,binding signal,ELF4,"1.1 fold enrichment (6-mer frequency, TF over GST control)"
same,binding signal,ELK4,"1.08 fold enrichment (6-mer frequency, TF over GST control)"

# From article PMC7862700, “An all-to-all approach to the identification of sequence-specific readers for epigenetic DNA modifications on cytosine”
